Among the data in PubChem BioAssay AID720706 (Broad Institute, 2013) are GFP signal change (wild-type ribosome), OD600 change and RFP signal change values, retold here.

The structures appear in SMILES notation. Out of some 350,000 compounds screened, about 5,500 (1.6%) were called active.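 How the source made its calls: active means significant combined selectivity score with lowered wild-type GFP, culture density cut under 30%, mutant RFP and density less affected; inactive means any of these conditions unmet.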 Shown is part of a subset that was picked to be rich in actives.

A short description of this assay: reduced GFP signal of wild-type E. coli, primary screen, bacterial rRNA inhibitor project, GFP/RFP fluorescence, OD600, single point (AID 720706). The following applies: E. coli WT GFP vs humanized-ribosome RFP mutants, 24 h; GFP signal change (wild-type ribosome): stronger effect = lower value, DMSO median 0, no signal -100; OD600 change: measured here: OD600 growth, DMSO median 0, no signal -100; RFP signal change: measured here: RFP humanized mutant strains, DMSO median 0, no signal -100, concentration not given here.
On to `C[C@@H]1CN([C@@H](C)CO)S(=O)(=O)c2ccc(C#C[C@@H](C)O)cc2O[C@@H]1CN(C)C(=O)Cc1ccccn1`, for which the GFP signal change (wild-type ribosome) was 3.39% (inactive), the OD600 change is 0.98% and the RFP signal change is -0.13%.
In the same order, the values of `Cc1ccc(C(=O)Nc2ccccc2-c2ccccc2)cc1S(=O)(=O)Nc1ccccc1` are -14.3% (inactive), -30.9% and -8.24%.
Regarding `Cc1snc(SCc2c(F)cccc2Cl)c1C#N`, the GFP signal change (wild-type ribosome) was -4.85% (inactive), the OD600 change was found to be -10.8% and the RFP signal change is -3.63%.
For `Cc1noc(C)c1NC(=O)Nc1ccc2c(c1)C(=O)N([C@@H](C)CO)C[C@H](C)[C@@H](CN(C)C(=O)C1CCCCC1)OCCCC[C@@H](C)O2`, the GFP signal change (wild-type ribosome) is 1.51% (inactive), the OD600 change is 8.89% and the RFP signal change was -0.802%.
For `CN(C)C(=O)c1cccc(-c2ccc([C@H]3[C@H](CO)N4C(=O)CN(C(=O)Cc5ccccc5)C[C@@H]34)cc2)c1`, in that order: 6.84% (inactive), 11.5% and 5.77%.
For `COc1ccc(/C=N/N(C)C2=NS(=O)(=O)c3ccccc32)cc1OC`, in that order: 14.8% (inactive), 9.54% and -0.4%.
For `COc1ccc2c3c(n(C)c2c1)[C@H](CO)N(C(C)=O)CC31CN(Cc2ccc(Cl)cc2)C1`, in that order: -5.13% (inactive), -14.3% and 1.56%.
Consider `COc1ccccc1NC(=S)N1CCN(C(c2ccccc2)c2ccccc2)CC1`, for which the GFP signal change (wild-type ribosome) is 5.66% (inactive), the OD600 change amounted to 0.74% and the RFP signal change came to -6.29%.
In the same order, the values of `Cc1ccccc1-c1cnc2c(c1)C(=O)N([C@H](C)CO)C[C@@H](C)[C@H](CN(C)C(=O)c1cccnc1)O2` are 2.61% (inactive), 12.8% and -2.14%.
As to `CCOc1ccc(NS(=O)(=O)c2ccc(C)c(C(N)=O)c2)cc1`, the GFP signal change (wild-type ribosome) is 2.05% (inactive), the OD600 change amounted to 7.61% and the RFP signal change is 0.34%.
For `Cc1ccc(S(=O)(=O)N(C)C[C@@H]2Oc3ccc(NS(=O)(=O)c4cccs4)cc3C(=O)N([C@@H](C)CO)C[C@H]2C)cc1`, in that order: -5.79% (inactive), -10.9% and 1.46%.
In the same order, the values of `COc1ccc([C@@H]2C/C=C\C[C@@H](c3ccc4c(c3)OCO4)NC(=O)CCC(=O)N2)c(OC)c1` are -4.75% (inactive), -1.11% and 0.958%.
In the same order, the values of `O=S1(=O)CC(N2CCN(Cc3ccccc3F)CC2)CN1Cc1cn(Cc2cccc(C(F)(F)F)c2)nn1` (configuration not stated) are -29.5% (active), -22.9% and -2.53%.
On to `CC(C)NC(=O)N(C)C[C@@H]1Oc2ccc(NC(=O)CCCCCC(=O)Nc3ccccc3N)cc2C(=O)N([C@@H](C)CO)C[C@H]1C`, for which the GFP signal change (wild-type ribosome) is 1.03% (inactive), the OD600 change is -8.13% and the RFP signal change came to -0.166%.
On to `COc1ccc(NC(=O)N2C[C@H](O)COC[C@@H]3O[C@@H](CC(=O)NCc4ccccc4OC)CC[C@H]32)cc1`, for which the GFP signal change (wild-type ribosome) was -1.91% (inactive), the OD600 change is -2.52% and the RFP signal change is -1.31%.
For `CCN1C(=O)/C(=C2\SC(N3CCCCC3)=NC2=O)c2ccccc21`, in that order: -24% (active), 0.66% and -4.52%.
Turning to `COc1cccc(CNC(=O)COC(=O)CN2C(=O)NC3(CCCCC3C)C2=O)c1` (configuration not stated), the GFP signal change (wild-type ribosome) is 3.13% (inactive), the OD600 change worked out at 0.95% and the RFP signal change was 0.493%.
In the same order, the values of `CC(C)[C@@H]1COCc2cnnn2CCC[C@H](C)C(=O)N1` are 1.6% (inactive), 7.64% and 1.53%.
In the same order, the values of `O=C(NCCS(=O)(=O)N1CCN(c2ccccc2F)CC1)c1ccc(Br)o1` are -32% (active), -25.8% and -5.03%.
For `COc1cccc(CCNC(=O)c2cccc(NC(=O)C3=C(C)OCCS3)c2)c1`, the GFP signal change (wild-type ribosome) is -25.3% (inactive), the OD600 change was determined as -16.5% and the RFP signal change is -2.22%.
In the same order, the values of `COc1ccc(CN2CCCCN3[C@H](C2)[C@H](c2ccc(-c4ccc(OC)cc4)cc2)[C@@H]3CO)cc1` are 0.651% (inactive), 2.56% and 3.41%.
In the same order, the values of `O=C(C[n+]1cc(-c2ccc(Cl)c(Cl)c2)n2c1CCC2)c1cccs1` are -50.7% (active), -21.5% and -14.4%.
In the same order, the values of `CNC[C@@H]1Oc2ccc(NC(C)=O)cc2CC(=O)N(C)C[C@@H]1C` are -0.631% (inactive), 1.55% and 0.729%.
For the molecule `O=C(Nc1cccc(F)c1)N1CC(=O)N2[C@H](CO)[C@H](c3ccc(C#CC4CC4)cc3)[C@@H]2C1`, the GFP signal change (wild-type ribosome) is 4.76% (inactive), the OD600 change is 3% and the RFP signal change came out at 11.4%.
`CC(C)C#Cc1ccc([C@H]2[C@@H](CO)N3CCCCN(C(=O)Nc4ccccc4)C[C@H]23)cc1`: the GFP signal change (wild-type ribosome) is -26% (inactive), the OD600 change was -29.6% and the RFP signal change was 1.8%.
For `O=C(Nc1cccc(-n2cnnn2)c1)c1cccnc1`, in that order: 1.1% (inactive), 2.52% and 0.952%.
In the same order, the values of `Cc1ccccc1-c1ccc2c(c1)O[C@@H](CN(C)C(=O)Nc1ccc(F)cc1)[C@H](C)CN([C@@H](C)CO)S2(=O)=O` are -3.25% (inactive), -11.6% and -1.01%.
In the case of `CO[C@H]1CN(C)C(=O)c2cc(NC(=O)c3cnccn3)ccc2OC[C@@H](C)N(CC2CC2)C[C@@H]1C`, the GFP signal change (wild-type ribosome) is 1.98% (inactive), the OD600 change worked out at -3.03% and the RFP signal change is -2.31%.
In the same order, the values of `O=C(c1ccccc1)N1CC(=O)N2[C@@H](CO)[C@H](c3ccc(C#CC4CC4)cc3)[C@@H]2C1` are 4.2% (inactive), 0.601% and -2.44%.
For `C/C=C/c1ccc2c(c1)[C@H]1[C@H](CCN1S(=O)(=O)c1cn(C)cn1)[C@H](CO)N2`, in that order: 13.7% (inactive), 27.2% and 4.63%.
In the same order, the values of `Cc1ccc(NC(=O)Nc2cc(-c3ccccc3)nn2C)cc1Cl` are -40.1% (active), 5.55% and -13.4%.
As for `O=C(C[C@@H]1CC[C@@H](NC(=O)C2CCOCC2)[C@H](CO)O1)NCC1CC1`, the GFP signal change (wild-type ribosome) is 0.615% (inactive), the OD600 change is 0.519% and the RFP signal change is -2.58%.
